This note sets out measurements from PubChem BioAssay (NCI).

This is part of a sample that, as a whole, favours compounds with a hit. Of some 83,000 tested, about 20% had one in any assay.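 Percent growth is the endpoint: 0 to 100 indicates growth inhibition (40 means 60% inhibition), 0 means no net growth, and negative values indicate cell death.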 Unmarked numbers belong to inactive results. Activity calls are given as the source filed them. How the source made its calls: active means growth percent below 10; inactive means the rest.

This assay relates to MDA-MB-468 breast. Put plainly: NCI-60 one-dose screen, 48 h (100 = growth as untreated, 0 = no growth, -100 = all killed). The following applies: 10 µM unless noted.
Turning to `O=C1CC(c2ccc3c(c2)OCO3)Nc2ccccc21` (stereo not drawn), the growth is 2.73% (active).
On to `CCCCOc1ccc(NC(=O)n2nc(N=NN(C)C)c3ccc(Cl)cc32)cc1`, for which the growth was 97.9%.
On to `COc1cc2c3c(c1O)-c1ccccc1[C@@H]1OC(=O)N(CC2)[C@H]31`, for which the growth was 90%.
